Screening results: PubChem BioAssay, National Center for Advancing Translational Sciences (NCATS)
Sfp PPTase inh: Sfp phosphopantetheinyl transferase inhibition; Q9F4F7; Biochemical Sfp PPTase activity, qHTS; Potency, µM, without a hit: largest response in the series, negative = inhibition, hits mostly inhibitors; hit rate 3.5% among 310,000;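 also: the enzyme is Sfp with the accession as filed and its product quenches rhodamine fluorescence; 0% = enzyme reaction without inhibitor and -100% = no enzyme wells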
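After 15 min at room temperature with compound, 15 nM Sfp received 5 uM rhodamine-CoA plus 12.5 uM BHQ-2-ybbR (50 mM Hepes pH 7.6, 10 mM MgCl2). Rate came from the fluorescence difference over 30 min, ex 525/em 598 nm.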
JMJD2A Tudor inh: JMJD2A Tudor domain (human) inhibition; O75164; AlphaScreen JMJD2A-Tudor / H3K4me3 peptide binding; Potency, µM (titrated, usually from 114 µM), without a hit: at the top dose activity change, negative = inhibition, usual class: inhibitors; hit rate 4.4% among 390,000; AID 504339; also: % is scaled to controls: 0 for no effect and ±100 for the full control effect; nearly all actives have a fitted effect of over 50% in size
G9a inh: blocks human histone lysine methyltransferase G9a | G9a H3K9 monomethylation, AlphaScreen, 2 h | Potency, µM (highest dose often 102 µM), without a hit: at the top dose activity, negative = inhibition, actives largely listed as inhibitors | hit rate 8.8% among 350,000; also: % is scaled to controls: 0 for no effect and ±100 for the full control effect; nearly all actives have a fitted effect of over 75% in size
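Compounds were preincubated with 20 nM G9a for 15 min, after which biotinylated H3K9 peptide (500 nM) and SAM (20 uM) started a 2 h room-temperature reaction. Monomethylated product was quantified by antibody-based AlphaScreen chemiluminescence.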
HP1b chromo inh: inhibitors of HP1-beta chromodomain binding to methylated histone tails; AlphaScreen HP1-beta / biotin-H3K9me3 peptide binding; Potency, µM (titrated, usually from 114 µM), for inactives: at the highest dose activity change, negative = inhibition, usual class: inhibitors; P83916; AID 540317; hit rate 0.56% among 390,000; also: nearly all actives have a fitted effect of over 70% in size
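AlphaScreen: HP1-beta (50 nM) preformed 30 min with biotin-H3(1-18)K9me3 peptide (50 nM) in PBS pH 7.4, 0.01% Tween-20. Compound added for 30 min at RT, then streptavidin donor/nickel chelate acceptor beads (10 ug/mL) for 30 min.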
L3MBTL1 inh: inhibitors of human L3MBTL1. AlphaScreen L3MBTL1–H3K9me1 peptide binding. Potency, µM (top dose mostly 57.1 µM), for inactives: at the top dose activity, negative = inhibition, actives largely listed as inhibitors. Q9Y468. hit rate 0.66% among 230,000; also: % is scaled to controls: 0 for no effect and ±100 for the full control effect; nearly all actives have a fitted effect of over 60% in size
Target sequence (Q9Y468 whole entry, looked up): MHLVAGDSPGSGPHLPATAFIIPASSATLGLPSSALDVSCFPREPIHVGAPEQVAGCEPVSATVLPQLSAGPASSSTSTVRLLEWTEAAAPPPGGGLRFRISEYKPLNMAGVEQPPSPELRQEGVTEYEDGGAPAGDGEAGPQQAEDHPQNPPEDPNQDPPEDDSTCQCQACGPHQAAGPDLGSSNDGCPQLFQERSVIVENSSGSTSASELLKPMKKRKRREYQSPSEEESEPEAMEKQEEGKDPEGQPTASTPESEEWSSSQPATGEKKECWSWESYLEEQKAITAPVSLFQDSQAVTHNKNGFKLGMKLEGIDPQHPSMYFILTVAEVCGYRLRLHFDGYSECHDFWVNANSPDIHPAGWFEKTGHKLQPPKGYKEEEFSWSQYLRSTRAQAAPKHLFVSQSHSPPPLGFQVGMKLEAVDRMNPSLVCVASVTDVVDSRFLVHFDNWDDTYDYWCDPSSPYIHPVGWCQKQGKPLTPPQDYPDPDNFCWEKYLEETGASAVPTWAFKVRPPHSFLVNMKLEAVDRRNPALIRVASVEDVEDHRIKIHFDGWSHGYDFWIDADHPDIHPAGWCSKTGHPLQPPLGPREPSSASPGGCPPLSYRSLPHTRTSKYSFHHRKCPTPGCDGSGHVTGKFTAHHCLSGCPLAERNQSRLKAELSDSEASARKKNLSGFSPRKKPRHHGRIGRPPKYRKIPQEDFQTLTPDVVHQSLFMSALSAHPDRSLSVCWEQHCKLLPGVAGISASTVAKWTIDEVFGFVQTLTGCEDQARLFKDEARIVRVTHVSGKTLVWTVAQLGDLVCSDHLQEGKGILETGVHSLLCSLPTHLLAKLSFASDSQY
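Displacement of a biotinylated histone H3(1-15) peptide monomethylated at Lys9 (75 nM) from L3MBTL1 (50 nM) was measured by AlphaScreen after a 30 min room-temperature compound incubation; cefsulodin titration served as intraplate control.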
BAZ2B inh: blocks human BAZ2B. hit rate 4.4% among 360,000. Q9UIF8. Potency, µM (top dose mostly 114 µM), without a hit: at the highest dose activity change, negative = inhibition, most hits filed as inhibitors. AlphaScreen BAZ2B-H3K14Ac peptide displacement. AID 504333; also: % is scaled to controls: 0 for no effect and ±100 for the full control effect; nearly all actives have a fitted effect of over 60% in size
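BAZ2B (50 nM) with biotin-H3(5-23)K14Ac peptide (50 nM) in PBS pH 7.4, 0.01% Tween-20, preformed 30 min, then compound 30 min at room temperature; top concentration 110uM. AlphaScreen streptavidin donor/nickel chelate acceptor beads (10 ug/mL final), 20 min dark, signal read.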
* = called active by the depositor; ? = inconclusive; . = no result given; [ ] = dose if it differs, or a comment. An excerpt weighted towards active compounds, which were near 12% of everything screened. Calls follow the shape of the dose curve; as a rule, active = well fitted curve in the direction sought with a large enough effect; inconclusive = small, poorly fitted or top-dose-only effect, or another doubt; inactive = no such curve, though single readings can be large; an effect the other way counts as inactive or inconclusive. Potency is read from the fitted curve at half-maximal effect.

SMILES	Sfp PPTase inh	JMJD2A Tudor inh	G9a inh	HP1b chromo inh	L3MBTL1 inh	BAZ2B inh
Cc1cc2c(cc3c(SCc4ccc(Cl)cc4)nnc(C)n32)o1	.	?	4.47µM*	-13.8%	.	28.2µM*
O=C(NCC(c1ccco1)N1CCc2ccccc21)c1ccccc1Br (configuration not stated)	.	?	3.7%[0.501 µM]	-26.4%	-5.8%	?
COc1ccc(CCNC(=O)Cc2c(C)c3cc4c(C(C)(C)C)coc4c(C)c3oc2=O)cc1	.	-2.8%	-0.7%[59 µM]	53.8%	.	1.9%
O=P(O)(O)C(O)(Cc1cccnc1)P(=O)(O)O	13.5%	.	17.8µM*	.	.	.
CO[C@H]1COC(=O)[C@@H](CCSC)NC(=O)C/C=C\[C@@H](C)COC(=O)[C@@H](OCc2ccccc2)/C=C\[C@@H]1C	23.8%	.	.	.	.	.
CC(=O)c1ccc(N2CCN(C(=O)c3cc4cc5cc(C)ccc5nc4s3)CC2)cc1	.	-12.5%	4.0%[59 µM]	21.1%[57 µM]	.	1.7%
COCCCN(CC(=O)Nc1ccc(N2CCOCC2)cc1)S(=O)(=O)c1ccc(Cl)cc1	-0.6%	79.4µM*	?	?	-8.0%	.
O=C(CN1CCCC1)Nc1nc(-c2ccc3c(c2)CCN3C(=O)c2ccccc2F)cs1	-4.7%	?	?	-5.7%	.	-27.9%
Cc1cccc(C)c1OCC(O)CN1CCN(c2ccccc2)CC1 (configuration not stated)	8.0%	-19.0%	70.8µM*	31.6%	-11.7%	?
CS(=O)(=O)Nc1ccc(N2CCN(c3ccc(C(F)(F)F)cn3)CC2)nc1	6.1%	-8.0%	15.0%	38.0%	-8.1%	-1.6%
CC1CN(S(=O)(=O)c2ccc(C(=O)Nc3ccc(S(=O)(=O)Nc4ncccn4)cc3)cc2)CC(C)O1 (configuration not stated)	26.5%	-5.6%	13.3%[59 µM]	29.7%	0.8%	8.1%
CCOC(=O)c1ccc(N2NC(=O)/C(=C/c3ccc(OC(=O)c4ccco4)c(OC)c3)C2=O)cc1	?	.	31.6µM*	.	-18.6%	?
Cc1cc(C(=O)COC(=O)Cc2ccc(Br)cc2)c(C)n1C	.	-29.9%	?	1.9%	-0.2%	50.1µM*
COc1ccc(C2=NNC(c3ccco3)=Nc3ccc(F)cc32)cc1	8.6%	-27.8%	44.7µM*	-16.5%	-5.3%	?
O=C(NCC1CCCO1)c1cc(-c2ccco2)nc2ccccc12 (configuration not stated)	-20.2%	-8.4%[11.4 µM]	44.7µM*	?	?	50.1µM*
O=C(Nc1cccc(-c2cccc(Cl)c2)c1)C1CCN(Cc2ccon2)CC1	-11.8%	-27.9%	16.9%	14.6%	.	1.3%
CCOc1ccc(C2C(C#N)=C(N)N(N(C)C)C3=C2C(=O)CC(C)(C)C3)cc1 (configuration not stated)	9.5%	-2.8%	35.5µM*	29.5%	.	-2.5%
CCc1nnc(NC(=O)C2CCCCC2)s1	31.6µM*	7.5%	?	22.3%	-3.5%	5.6%
COc1ccccc1N1CCN(C(=O)c2noc(C)c2[N+](=O)[O-])CC1	0.6%	-20.7%	56.2µM*	17.2%	.	-33.7%
CCCCn1c(N)c(N(CC(C)C)C(=O)Cc2ccc3c(c2)OCCO3)c(=O)[nH]c1=O	.	-9.5%	50.1µM*	26.2%	-7.7%	-3.8%
CCN1C(=NCCCCO)N[C@@H](c2cccc(F)c2)C(C(=O)OC)=C1C	4.9%	?	9.5%[12.7 µM]	1.1%	1.1%	?
CC1=CC(C)(C)[N+](C)=CN1c1ccccc1	12.8%	-8.7%	6.31µM*	5.2%	7.9%	-7.9%
CCn1cc(C(=O)NCCCOC)c(=O)c2cc(S(=O)(=O)N3CCc4ccccc4C3)ccc21	.	-19.0%	-20.6%[59 µM]	31.6%	.	.
O=c1c2cc3c(cc2[nH]c(=S)n1CCN1CCOCC1)OCO3	-6.9%	35.5µM*	?	22.1%	3.6%	?
CC(=O)c1sc2nc(C)c3c(c2c1N)CCCC3	?	22.4%	6.0%	85.2%	15.4%	-13.9%
SMILES	Sfp PPTase inh	JMJD2A Tudor inh	G9a inh	HP1b chromo inh	L3MBTL1 inh	BAZ2B inh
Cc1ccc(CC(=O)NCC(O)c2ccccc2)cc1 (configuration not stated)	12.3%	-5.7%	21.4%	14.4%	.	4.7%
CC1CCCN(C/C=C/c2ccccc2[N+](=O)[O-])C1 (configuration not stated)	8.2%	-20.4%	-44.4%	11.3%	5.1%	2.7%
COc1ccc(N2C(=O)NC(NS(=O)(=O)c3ccccc3)(C(F)(F)F)C2=O)cc1 (configuration not stated)	10.6%	-10.9%	5.4%	48.4%	.	-15.2%
COc1ccccc1N1CCN(CC(O)COc2c(OC)cccc2OC)CC1 (configuration not stated)	-9.2%	-18.0%	14.1µM*	17.6%	-0.9%	-34.9%
Cc1ccc(NC2=CC(c3ccccc3F)N(c3ccc(C)cc3)C2=O)cc1 (configuration not stated)	.	-32.6%	?	5.3%	.	?
COc1ccc2c(c1)nc(SCC(=O)C(C)(C)C)n2C	56.2µM*	?	?	-3.8%	9.7%	-6.6%
COc1ccccc1-n1c(CNC(=O)c2ccco2)n[nH]c1=S	-2.2%	?	25.1µM*	41.7%	.	-1.8%
O=C(NN=C1CCCCCCCCCCC1)c1ccncc1	-28.8%	28.2µM*	11.6%[59 µM]	38.2%	.	?
COc1cccc(C(=O)Nc2ccccc2)c1	1.1%	0.8%[57.1 µM]	-0.2%[2.33 µM]	53.2%	3.4%	11.6%
Cc1c(C)n(CCc2ccccc2)c2ncnc(NCCO)c12	-4.9%	-32.4%	-31.0%[2.33 µM]	-22.2%	.	?
COCCNc1ccc2cc(S(=O)(=O)N3CCCCC3)ccc2n1	.	6.5%	-2.1%[59 µM]	36.8%	.	2.3%
COc1ccc(CNc2ccc(Cl)cc2)cc1Cn1ccnc1	13.6%	50.1µM*	35.5µM*	?	.	25.1µM*
Cc1cccc2nc(Cn3c(=O)n(-c4ccc(Cl)cc4)c(=O)c4c5c(sc43)CCC5)cc(=O)n12	.	-12.3%	0.7%[59 µM]	18.3%	.	6.7%
CCC1Oc2ccccc2N(CC(=O)NCc2ccccc2)C1=O (configuration not stated)	.	0.0%	-4.1%[59 µM]	37.6%	.	2.3%
COc1ccc(OC)c(CCNc2nccn(-c3ccc(C)c(C)c3)c2=O)c1	.	56.2µM*	15.8µM*	?	.	25.1µM*
CC(C)(C)S(=O)(=O)/C(C#N)=N/Nc1ccc(S(C)(=O)=O)cc1	4.8%	-4.5%[11.4 µM]	-43.9%	2.8%	.	-15.0%
Cc1cc(C(=O)COC(=O)Cc2n[nH]c(=O)c3ccccc23)c(C)n1-c1ccc2c(c1)OCCO2	-12.9%	-30.9%	50.1µM*	3.7%	-5.8%	-10.9%
CCOC(=O)c1cc(S(=O)(=O)N2CCN(c3ccc(OC)cc3)CC2)[nH]n1	.	-33.2%	?	14.6%[57 µM]	.	-24.8%
COc1ccc(C=O)cc1Cn1ccnc1	2.1%	-15.0%	-6.3%	19.0%	-1.0%	-9.2%
